Consider 46 sequences from the supplement of paper PMC11417369.

Over roughly 25,000 sequences, “ln(normalized median fluorescence intensity)” has its median near 9.7; the highest 2% begin near 11. This is one part of a sample in which the highest values are shown more often than they occur.

This assay relates to PfAP2-HC AP2 domain (GST-tagged). Kind of assay: gcPBM binding intensity (ln(normalized median fluorescence intensity)); higher = stronger DNA binding. The essentials: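 Alexa488 anti-GST antibody, scanned at 488 nm, detected GST-tagged P. falciparum DNA-binding domains that had been expressed in E. coli and incubated for 1 h on an Agilent 4 × 180k array. The array carried primer-extended double-stranded 36-bp intergenic genomic probes and negative controls. Binding intensity is the highest Masliner-normalised natural-log median intensity across replicate spots of either orientation of each probe.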
As for “AAAACAAAAGAATTCACACATATATATATATATATA [CACACA_site4777]”, the “gcPBM binding intensity (ln)” value worked out at 10.2.
With “ACTTCAAAAAAAAAAAAATATATATATATATATTAT [GTGCAC_negctrl_site158]” the figure was 9.33.
For the sequence “ATAAATAAAGGACACACACACACACTAGAAAAAAAA [CACACA_site5450]”, the “gcPBM binding intensity (ln)” value turned out to be 11.1.
For the sequence “TACATGAATAAACTTACACACACCCATGCATACATA [CACACA_site97]”, the “gcPBM binding intensity (ln)” value is 10.4.
For the sequence “TGGGAGCACAGACACACACACACACCGATATATATA [CACACA_site8001]”, the “gcPBM binding intensity (ln)” value worked out at 11.3.
With “TTAAAAAATCACAACACACACACACGCAAAAAAAAA [CACACA_site6793]” the figure was 10.8; with “CATACATACAAACACACACACACACCCATATATATA [CACACA_site2918]”, 11.1; with “CTATATGTTAAATTCTCACACATTATTACAATTTAA [CACACA_site5979]”, 9.67.
Then “ATAAACAGATCATATACATGCATATATGTAGAATAA [TGCATGCA_site157]”, with 9.82; and “ATTATGCACGGACACACACACACACCCCTAAAAAAT [CACACA_site5426]”, with 11.4; and “CATATATACTCATACACACACACACCGACACAGACA [CACACA_site5026]”, with 10.3.
Then “TGTACAAATATGTTGAAAATAAAATTTCAATATATT [XGTACX_negctrl_site13]”, with 9.32; and “AAATTGGGGCTTGTTACACACTTAGTGCGAGTTCTA [CACACA_site582]”, with 9.75; and “TAAATATATATATGGTGTACCATTTTGGGTTAATAT [XGTACX_site2706]”, with 9.54.
Regarding “CACCCACCCAGACACACACACACACCCCCACCCATA [CACACA_site367]”, the “gcPBM binding intensity (ln)” value came to 11.6.
As for “AAAAAGAAAAAACTTACACACATATATACAGACATG [CACACA_site550]”, the “gcPBM binding intensity (ln)” value was 10.
With “AAAAATTTGGCATACACACACACACCGACACAGACA [CACACA_site4489]” the figure was 10.5; with “AAAATATATACACAAACATGCATATAATAAATAAAT [TGCATGCA_site711]”, 9.99.
In the case of “TTTGGCTAGTTAGGCCGTACATGTAAATAATATATA [XGTACX_site1138]”, the “gcPBM binding intensity (ln)” value amounted to 9.47.
Then “ACATCAAGCGGACACACACACACACCGACAGACACA [CACACA_site4361]”, with 10.9.
With “ATGTTACACAGACACACACACATAAAAAAACAAAAA [CACACA_site7516]” the figure was 10.4.
Then “CTTATATTAAAACACACACACGCACAAAACAGAAAT [CACACA_site1462]”, with 11; and “TACATACATACATACACACACACATCTATATTTATA [CACACA_site6171]”, with 10.6.
Turning to “ATATACTATTATGTGTGTACATAATAATTTATTATA [XGTACX_site3776]”, the “gcPBM binding intensity (ln)” value was 9.75.
“AAATATAAAGTGCACACACACAAAAAAAGAAAAAAA [CACACA_site6452]”: the “gcPBM binding intensity (ln)” value turned out to be 10.2.
With “CCCACAGACGGACACACACACACACCGACACATATA [CACACA_site4356]” the figure was 11.
In the case of “TTGAGAAAAATTAATGGTACACATATTATAAGTATA [XGTACX_site6539]”, the “gcPBM binding intensity (ln)” value worked out at 9.7.
For the sequence “CATACACCCATACATACACACATACATATATATATA [CACACA_site8591]”, the “gcPBM binding intensity (ln)” value is 9.98.
Regarding “AAAAAAAAAAAAAAAACACACATAAAAATATAATAA [CACACA_site3855]”, the “gcPBM binding intensity (ln)” value worked out at 9.9.
With “TATATAACTAAAATAACACACATATATAAAAATATA [CACACA_site7416]” the figure was 9.88; with “TGCAGTCTGGAGAAAAGTACACAGTATCTGGTAGCT [XGTACX_site2013]”, 9.58.
Then “GGTATATTAAAATAGGTGCATAAAACTAAGAGAAAA [GTGCAC_site9781]”, with 9.73.
With “AATTGTAAATTGGGCACTTATAAAAATGAACAAATA [CACACA_negctrl_site1583]”, the “gcPBM binding intensity (ln)” value was 9.71.
For the sequence “AAAAAAAAAAAACATACACACAAATATATACATACA [CACACA_site4011]”, the “gcPBM binding intensity (ln)” value came out at 10.2.
As to “TATTTTGTTCTTTCCACACACAAATACAGATATTGT [CACACA_site6097]”, the “gcPBM binding intensity (ln)” value was found to be 10.1.
On to “TATTCCCCCCAACACACACACACACCGACATACCAC [CACACA_site8723]”, for which the “gcPBM binding intensity (ln)” value worked out at 11.5.
With “ATATTATACATTTATACACACATAAAAAGACAAAAA [CACACA_site3565]” the figure was 9.92; with “TGCTATTTTTTCCTTTTTTTGTATCACAATCATATA [CACACA_negctrl_site1576]”, 9.74; with “CAATATTTTCATAGATGTACTTTGGACTTATTATAT [XGTACX_site4849]”, 9.6.
Then “TACATATATAAAAAAACACACACATATATATATATA [CACACA_site8315]”, with 9.93.
For the sequence “TATTTATTTATATAAACACACATAAATATAAATATA [CACACA_site6653]”, the “gcPBM binding intensity (ln)” value is 9.45.
In the case of “AAATTTGGCAGACACACACACACACGCACACGCACA [CACACA_site6423]”, the “gcPBM binding intensity (ln)” value came to 11.5.
Then “TCATTTCACAGACACACACACACAATATATTTCCTT [CACACA_site9295]”, with 10.8; and “AAAAAAAAACAAAAAAGTACAAAATAAAAATACGTT [XGTACX_site4566]”, with 9.75; and “TTTGTGTGTGCGTGTGCATGTTGTTTTTTTCTATAA [TGCATGCA_site17]”, with 11.7.
Then “AAAAAAAAAAGACACACACACACAAATACATACACA [CACACA_site6472]”, with 10.8.
